Results filed as inconclusive are left out. Calls of active or inactive are those of the source. Unless noted, cut-off not given; nearly all actives show AC50 up to about 26 µM.
Legend:
[1] = growth inhibition of DIPG glioma cells, dose response, cell-based, SU-DIPG-XVII, MIPE5.0, CellTiter-Glo, qHTS (AID 1347060); details: SU-DIPG-XVII viability, CellTiter-Glo ATP luminescence;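 further: cells exposed to compound for 48 hours before viability readout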
[2] = growth inhibition of DIPG glioma cells, dose response, cell-based, SU-DIPG-XIII, MIPE5.0, CellTiter-Glo, qHTS (AID 1347064; cut-off not given, nearly all actives have AC50 up to about 23 µM;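 further: cells exposed to compound for 48 hours before the viability read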); details: SU-DIPG-XIII viability, CellTiter-Glo ATP luminescence
[3] = viability loss in pontine glioma line – cell-based, SU-DIPG-XXV, MIPE5.0, CellTiter-Glo, qHTS, dose response (AID 1347065); details: CellTiter-Glo ATP luminescence;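 further: cells exposed to compound for 48 hours before ATP readout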
[4] = JHH-DIPG-1 glioma cell viability, MIPE5.0 library, CellTiter-Glo luminescence, qHTS (AID 1347067); details: JHH-DIPG-1 glioma viability, CellTiter-Glo ATP luminescence;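 further: cells exposed to compound for 48 hours before readout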

| SMILES | AC50 [1] | AC50 [2] | AC50 [3] | outcome [4] | AC50 [4] |
| --- | --- | --- | --- | --- | --- |
| COC1=C2C[C@H](C)C[C@H](OC)[C@H](O)[C@@H](C)/C=C(/C)[C@H](OC(N)=O)[C@@H](OC)/C=C\C=C(\C)C(=O)NC(=CC1=O)C2=O | 0.235 µM (active) | 0.118 µM (active) | 0.417 µM (active) | – | – |
| CC1=C(c2ccc(O)cc2)[C@H](c2ccc(OCCN3CCCCC3)cc2)Oc2cc(O)ccc21 | 20.9 µM (active) | 18.6 µM (active) | 16.6 µM (active) | inactive | – |
| Nc1nc(N)c2nc(-c3cccc(Cl)c3)c(N)nc2n1 | 1.32 µM (active) | 9.34 µM (active) | 8.33 µM (active) | – | 16.6 µM (active) |

Source: PubChem BioAssay
